Source: PubChem BioAssay AID1159580 (chemical genetic matrix, 2015)
Among all 5,500 compounds or so, about 2,000 (36%) were called active. Roughly 18% stayed inconclusive and do not appear here. Rule as the data show it: active = normalized growth mostly below about 0.91 (no sharp cut-off); inconclusive = no clear call, values can overlap the other calls; inactive = mostly above about 0.92. Some of the results follow.

Assay: chemical genetic growth profiling, strain panel (AID 1159580);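 also: tested at 20 µM; growth read once vehicle control cultures reached saturation at 30 °C; 1 = growth at the plate median or of vehicle wells; lower values mean less growth of the strain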
Conditions: growth OD

Measured: normalized growth

C[C@]12CCC3c4ccc(O)cc4CCC3C1CC[C@@H]2OC(=O)CCC1CCCC1 (stereo not given in full)
inactive: S. cerevisiae deletion strains, locus YJR075W, strain HOC1, stronger effect = lower value 0.988 | S. cerevisiae deletion strains, locus YKL009W, strain mrt4, stronger effect = lower value 0.986 | S. cerevisiae deletion strains, locus YKL068W, stronger effect = lower value 0.991 | S. cerevisiae deletion strains, locus YKL085W, strain MDH1 (second series), stronger effect = lower value 0.998 | S. cerevisiae deletion strains, locus YKL085W, strain MDH1, stronger effect = lower value 0.998 | S. cerevisiae deletion strains, locus YKL160W, strain elf1, stronger effect = lower value 1.03 | S. cerevisiae deletion strains, locus YKL190W, strain CNB1, stronger effect = lower value 0.992 | S. cerevisiae deletion strains, locus YKR001C, strain vps1, stronger effect = lower value 0.973 | S. cerevisiae deletion strains, locus YKR026C, strain gcn3, stronger effect = lower value 1.01 | S. cerevisiae deletion strains, locus YKR091W, strain srl3, stronger effect = lower value 1.02 | S. cerevisiae deletion strains, locus YLL001W, strain dnm1, stronger effect = lower value 1.03 | S. cerevisiae deletion strains, locus YLL026W, stronger effect = lower value 1.01 | S. cerevisiae deletion strains, locus YLL041C, strain sdh2, stronger effect = lower value 1 | S. cerevisiae deletion strains, locus YLR027C, strain aat2, stronger effect = lower value 0.995 | S. cerevisiae deletion strains, locus YLR039C, strain RIC1, stronger effect = lower value 0.984 | S. cerevisiae deletion strains, locus YLR058C, strain SHM2, stronger effect = lower value 0.991 | S. cerevisiae deletion strains, locus YLR102C, strain apc9, stronger effect = lower value 1.01 | S. cerevisiae deletion strains, locus YLR113W, strain HOG1, stronger effect = lower value 1.06 | S. cerevisiae deletion strains, locus YLR221C, strain rsa3, stronger effect = lower value 1.02 | S. cerevisiae deletion strains, locus YLR258W, strain gsy2, stronger effect = lower value 1.01 | S. cerevisiae deletion strains, locus YLR262C, strain YPT6 (second series), stronger effect = lower value 1.02 | S. cerevisiae deletion strains, locus YLR262C, strain YPT6, stronger effect = lower value 0.897 | S. cerevisiae deletion strains, locus YLR268W, strain sec22, stronger effect = lower value 0.993 | S. cerevisiae deletion strains, locus YLR320W, strain mms22, stronger effect = lower value 1.03 | S. cerevisiae deletion strains, locus YLR330W, strain CHS5, stronger effect = lower value 0.984 | S. cerevisiae deletion strains, locus YLR342W, strain FKS1 (second series), stronger effect = lower value 1 | S. cerevisiae deletion strains, locus YLR342W, strain FKS1, stronger effect = lower value 1.01 | S. cerevisiae deletion strains, locus YLR357W, strain rsc2, stronger effect = lower value 1.03 | S. cerevisiae deletion strains, locus YLR370C, strain arc18, stronger effect = lower value 1.02 | S. cerevisiae deletion strains, locus YLR371W, strain rom2, stronger effect = lower value 1.03 | S. cerevisiae deletion strains, locus YLR384C, strain iki3, stronger effect = lower value 1 | S. cerevisiae deletion strains, locus YLR418C, strain cdc73, stronger effect = lower value 1.03 | S. cerevisiae deletion strains, locus YML016C, strain PPZ1, stronger effect = lower value 0.988 | S. cerevisiae deletion strains, locus YML032C, strain rad52, stronger effect = lower value 0.986 | S. cerevisiae deletion strains, locus YML120C, strain ndi1, stronger effect = lower value 1.03 | S. cerevisiae deletion strains, locus YML124C, strain tub3, stronger effect = lower value 0.991 | S. cerevisiae deletion strains, locus YMR058W, strain fet3, stronger effect = lower value 1.01 | S. cerevisiae deletion strains, locus YMR078C, strain ctf18, stronger effect = lower value 1.01 | S. cerevisiae deletion strains, locus YMR125W, strain sto1, stronger effect = lower value 1.02 | S. cerevisiae deletion strains, locus YMR129W, stronger effect = lower value 1.02 | S. cerevisiae deletion strains, locus YMR205C, strain PFK2, stronger effect = lower value 1.01 | S. cerevisiae deletion strains, locus YMR223W, strain ubp8, stronger effect = lower value 1.04 | S. cerevisiae deletion strains, locus YMR231W, strain pep5, stronger effect = lower value 1 | S. cerevisiae deletion strains, locus YMR307W, strain GAS1, stronger effect = lower value 0.998 | S. cerevisiae deletion strains, locus YNL067W, strain RPL9B, stronger effect = lower value 0.988 | S. cerevisiae deletion strains, locus YNL071W, strain lat1, stronger effect = lower value 1.01 | S. cerevisiae deletion strains, locus YNL128W, strain TEP1, stronger effect = lower value 0.976 | S. cerevisiae deletion strains, locus YNL183C, strain NPR1, stronger effect = lower value 0.982 | S. cerevisiae deletion strains, locus YNL209W, strain ssb2, stronger effect = lower value 1.01 | S. cerevisiae deletion strains, locus YNL233W, strain BNI4, stronger effect = lower value 0.993 | S. cerevisiae deletion strains, locus YNL248C, strain rpa49, stronger effect = lower value 1.02 | S. cerevisiae deletion strains, locus YNL250W, strain rad50, stronger effect = lower value 1.01 | S. cerevisiae deletion strains, locus YNL271C, strain bni1, stronger effect = lower value 0.999 | S. cerevisiae deletion strains, locus YNL298W, strain CLA4, stronger effect = lower value 0.999 | S. cerevisiae deletion strains, locus YNL307C, strain MCK1, stronger effect = lower value 0.996 | S. cerevisiae deletion strains, locus YNL322C, strain KRE1 (second series), stronger effect = lower value 1.04 | S. cerevisiae deletion strains, locus YNL322C, strain KRE1, stronger effect = lower value 0.998 | S. cerevisiae deletion strains, locus YNR049C, strain mso1, stronger effect = lower value 1.03 | S. cerevisiae deletion strains, locus YNR052C, strain pop2, stronger effect = lower value 1.01 | S. cerevisiae deletion strains, locus YOL006C, strain TOP1, stronger effect = lower value 0.976 | S. cerevisiae deletion strains, locus YOL012C, strain htz1 1.23 | S. cerevisiae deletion strains, locus YOL147C, strain pex11, stronger effect = lower value 1.01 | S. cerevisiae deletion strains, locus YOR001W, strain rrp6, stronger effect = lower value 0.995 | S. cerevisiae deletion strains, locus YOR061W, strain CKA2, stronger effect = lower value 0.969 | S. cerevisiae deletion strains, locus YOR069W, strain VPS5, stronger effect = lower value 0.994 | S. cerevisiae deletion strains, locus YOR070C, strain gyp1, stronger effect = lower value 1.02 | S. cerevisiae deletion strains, locus YOR080W, strain dia2, stronger effect = lower value 0.998 | S. cerevisiae deletion strains, locus YOR083W, strain WHI5, stronger effect = lower value 1.05 | S. cerevisiae deletion strains, locus YOR106W, strain vam3, stronger effect = lower value 1.04 | S. cerevisiae deletion strains, locus YOR136W, strain idh2, stronger effect = lower value 0.991 | S. cerevisiae deletion strains, locus YOR144C, strain elg1, stronger effect = lower value 0.992 | S. cerevisiae deletion strains, locus YOR184W, strain ser1, stronger effect = lower value 0.99 | S. cerevisiae deletion strains, locus YOR231W, strain MKK1, stronger effect = lower value 1.07 | S. cerevisiae deletion strains, locus YOR265W, strain rbl2, stronger effect = lower value 1.01 | S. cerevisiae deletion strains, locus YOR270C, strain vph1, stronger effect = lower value 1.06 | S. cerevisiae deletion strains, locus YOR290C, strain snf2, stronger effect = lower value 0.986 | S. cerevisiae deletion strains, locus YOR316C, strain cot1, stronger effect = lower value 0.989 | S. cerevisiae deletion strains, locus YPL051W, strain arl3, stronger effect = lower value 1.01 | S. cerevisiae deletion strains, locus YPL055C, strain LGE1, stronger effect = lower value 0.994 | S. cerevisiae deletion strains, locus YPL078C, strain atp4, stronger effect = lower value 1.04 | S. cerevisiae deletion strains, locus YPL106C, strain sse1, stronger effect = lower value 1.05 | S. cerevisiae deletion strains, locus YPL240C, strain hsp82, stronger effect = lower value 0.996 | S. cerevisiae deletion strains, locus YPL241C, strain CIN2, stronger effect = lower value 0.979 | S. cerevisiae deletion strains, locus YPL256C, strain CLN2, stronger effect = lower value 1.03 | S. cerevisiae deletion strains, locus YPR119W, strain clb2, stronger effect = lower value 1 | S. cerevisiae deletion strains, locus YPR141C, strain kar3, stronger effect = lower value 0.996 | S. cerevisiae deletion strains, locus YPR163C, strain tif3, stronger effect = lower value 1 | S. cerevisiae deletion strains, locus YPR167C, strain met16, stronger effect = lower value 0.997 | S. cerevisiae deletion strains, strain wtn01, stronger effect = lower value 1.01 | S. cerevisiae strains, strain wild type, stronger effect = lower value 0.973
